# Only some compounds are listed: those with a hit (about 12% of all), similar ones and a draw of the others.
# HCV inhibitor – HCV inhibition | Huh7.5.1 HCVcc-Cre infection, luciferase reporter, 44 h | Potency, µM (doses to about 41.8 µM), for inactives: at the top dose activity change, negative = inhibition, hits mostly inhibitors | 3.4% of 340,000 active | AID 651820; note: % is set by controls: 0 for no effect and ±100 for the full control effect
#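 Cells seeded at 1,000/well and cultured 4 h, then compounds added followed by HCVcc-Cre virus (~0.5 moi). After 44 h further culture, luciferase substrate was added, plates held 15 min at room temperature, and luminescence read for 15 sec.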
# NS1 function inh – blocks influenza NS1 protein function; Potency, µM (series often up to 46.1 µM), for the others: at the top dose activity, positive = more growth; 0.4% of 270,000 active; AID 2326; calls by dose curve; note: actives are rising curves; nearly all actives have a fitted effect of over 50% in size
#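 Growth recovery, yeast-based: influenza A NS1 expressed in S. cerevisiae causes slow growth, and suppressors are detected by OD600. The parent strain without NS1 is used as positive control.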
# AMA1-RON2 inh – disrupts binding of P. falciparum AMA1 to RON2; AlphaScreen AMA1-biotinylated RON2 peptide binding; Potency, µM (top dose mostly 58.2 µM), without a hit: at the highest dose activity change, negative = inhibition, hits mostly inhibitors; 0.2% of 360,000 active;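 note: 0% = vehicle wells and -100% = peptide control; nearly all actives have a fitted effect of over 45% in size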
#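 AMA1 (3D7) with his tag at 25 nM final met compounds first, then biotinylated RON2 peptide at 25 nM; detection used donor plus acceptor beads, 10 µg/mL apiece, read by AlphaScreen after 30 min at room temperature.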
# Pf growth 96h – P. falciparum growth inhibition at 96 hour, primary screen for plastid delayed-death inhibitors; AID 504834; 6.9% of 320,000 active; Potency, µM (series often up to 28.7 µM), inactives show top-dose activity change, negative = inhibition, actives largely listed as inhibitors; P. falciparum luciferase reporter growth, 96 h; note: % is set by controls: 0 for no effect and ±100 for the full control effect
#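 P. falciparum expressing integrated firefly luciferase, in erythrocytes at 2% hematocrit, 0.05% parasitemia, incubated with compounds 96 h at 37 C, 5% CO2. Growth inhibition read as loss of luminescence; two-generation exposure targets delayed-death apicoplast inhibitors.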
# SARS PLP yeast – SARS-CoV PLP inhibition in yeast | S. cerevisiae expressing SARS-CoV PLpro, growth rescue | Potency, µM (doses to about 32.9 µM), for inactives: at the top dose activity, positive = growth rescue, hits mostly activators | 0.19% of 330,000 active | AID 485353; calls by dose curve; note: 0% is about no effect; nearly all actives have a fitted effect of over 55% in size
# Pf growth 48h – P. falciparum growth inhibition at 48 hours (one generation); P. falciparum luciferase growth in erythrocytes, 48 h; 5.9% of 310,000 active; Potency, µM (top dose mostly 28.7 µM), for the others: at the top dose activity change, negative = inhibition, actives largely listed as inhibitors; AID 504832; note: % is set by controls: 0 for no effect and ±100 for the full control effect
#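 A one-generation exposure of luciferase-tagged malaria parasites in RPMI 1640/Albumax erythrocyte culture, 37 C and 5% CO2. Inhibition is inferred from decreased luminescence after adding detection reagent.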
# Numbers without * were called inactive; ? = inconclusive; . = no result shown; [ ] = remark or other dose. Unless noted, calls come from the whole dose curve; as a rule, active = well fitted curve in the direction sought with a large enough effect; inconclusive = small, poorly fitted or top-dose-only effect, or another doubt; inactive = no such curve, though single readings can be large; an effect the other way counts as inactive or inconclusive. Potency is the fitted concentration of half-maximal effect.
SMILES,HCV inhibitor,NS1 function inh,AMA1-RON2 inh,Pf growth 96h,SARS PLP yeast,Pf growth 48h
Cc1cc(-c2nnc(-c3ccccc3)c(-c3ccccc3)n2)c(C)o1,?,4.0%,33.7%,?,-3.4%,13.1µM*
Cc1ccc([N+](=O)[O-])c(OCCN2CCNCC2)c1,7.4%,-2.2%,?,2.33µM*,-4.2%,14.8%
Cc1c(C(=O)N/N=C/c2ccccc2)[nH]c2ccc(Cl)cc12,?,-1.6%,5.6%,?,-15.4%,4.3%
Cc1ccc(NC(=O)CNc2ccccc2N2CCCC2=O)cc1S(=O)(=O)N1CCCCC1,?,.,2.6%,9.28µM*,0.0%,10.4µM*
COc1ccccc1OCC(=O)/C=C1/N(C)c2ccccc2C1(C)C,10µM*,-4.0%,-4.8%,?,0.7%,?
CN1/C(=C\C=O)C(C)(C)c2ccccc21,6.1%,.,1.2%,5.5%,-0.7%,2.2%
CNC(=O)c1ccc2cc(OC)c(OC)cc2c1,.,.,-5.1%,.,.,.
COc1cc(/C=C2/SC(=S)N(Cc3ccccc3)C2=O)ccc1O,-10.9%,22.5%,-8.4%,?,-4.3%,?
O=C1c2ccccc2C(c2nnnn2Cc2ccccc2)N1Cc1cccnc1 (stereo unspecified),.,.,-2.2%,.,.,.
O=C(NCCS(=O)(=O)N1CCCCC1)c1ccc2c(c1)OCO2,5.4%,.,-0.7%,0.8%,0.5%,10.9%
Clc1ccc(C2[C@H]3CN(Cc4cccnc4)[C@H](c4ccccc4)C34CC2(c2cccnc2)C4)cn1 (stereo partly specified),-19.9%,-4.9%,-28.8%,4.65µM*,1.4%,10.4µM*
Cc1ccc2cc(C)c3nnc(SCC(=O)Nc4nc5c(s4)CCCC5)n3c2c1C,-7.3%,-0.3%,-13.3%,11.7µM*,-2.4%,-6.9%
Cc1ccc(NC(=O)CN(C)CC(=O)Nc2ccccc2-c2ccccc2)cc1,?,5.4%,10.5%,13.1µM*,-3.4%,?
CSc1cccc(NC(=O)C2CCCN2S(=O)(=O)c2ccc(Br)s2)c1 (stereo unspecified),-15.3%,1.9%,-6.9%,10.4µM*,-15.0%,.
CCc1ccccc1NC(=O)c1ccccc1Sc1ccc([N+](=O)[O-])cc1Cl,?,8.5%,1.0%,-16.7%,-12.8%,11.7µM*
Cn1c(SCC(=O)c2cc3ccccc3o2)nnc1-c1ccccc1,?,3.2%,15.0%,-6.8%,-11.4%,2.5%
Cc1ccc(C)c(N(CC(=O)NCc2ccco2)C(=O)CCC(=O)Nc2nccs2)c1,-6.3%,6.4%,-20.6%,?,-0.2%,-22.3%
COc1ccc(CNC(=O)CC2C[C@H](C(=O)N3CCOCC3)[C@@]3(CCC4CCCC4)c4[nH]c5ccccc5c4CCN3C2=O)cc1OC (stereo partly specified),7.94µM*,.,2.9%,.,?,.
COc1cc(OC)c(OC)cc1CN(C)C(c1ccccc1)c1nnnn1-c1ccccc1C (stereo unspecified),12.6µM*,-32.1%,?,10.4µM*,1.8%,?
Cc1ccc2cc(CN(C(=O)c3ccncc3)C(C)C)c(=O)[nH]c2c1,-26.0%,-2.4%,-1.9%,8.28µM*,-2.5%,?
O=C(NCCc1c[nH]c2ccccc12)C(=O)NCC1OCCCN1S(=O)(=O)c1cc(F)ccc1F (stereo unspecified),-20.4%,.,-3.7%,3.29µM*,0.4%,13.1µM*
C[C@@]12C(=O)N(c3cccc(F)c3)C(=O)N1[C@H](c1ccc(Cl)cc1)[C@@H]1C(=O)N(C3CCCCC3)C(=O)[C@@H]12,?,.,22.0%,-6.8%,-2.2%,11.7µM*
O=C(O)[C@@H](O)c1ccccc1,20.3%,-4.2%,-2.1%,.,0.5%,.
C=C[C@@H]1c2ccccc2N(S(=O)(=O)c2ccc(C)cc2)[C@H](c2ccccc2)C1(C#N)C#N,-26.9%,.,-7.8%,?,0.9%,3.7µM*
CC1(C)[C@H]2CC=C(CN3CCC(N4CCC(C(=O)N5CCCC5)CC4)CC3)[C@@H]1C2,31.6µM*,-2.3%,5.3%,12.7%,-0.9%,?
SMILES,HCV inhibitor,NS1 function inh,AMA1-RON2 inh,Pf growth 96h,SARS PLP yeast,Pf growth 48h
C=CCOC(=O)C1=C(C)OC(N)=C(C#N)C1c1ccco1 (stereo unspecified),10.5%,4.3%,1.2%,12.0%,1.6%,0.0%
O=C(CNc1cccc(S(=O)(=O)N2CCCC2)c1)Nc1ccc(F)cc1F,?,.,-9.6%,9.28µM*,-0.9%,8.28µM*
Cc1ccc(C)c(NC(=S)NC(NC(=O)Cc2ccccc2)C(Cl)(Cl)Cl)c1 (stereo unspecified),?,8.2%,-10.9%,.,-2.2%,?
COc1ccc(CN2CN(S(=O)(=O)c3ccccc3)c3nc4ccccc4nc32)cc1,-20.0%,-6.2%,-7.1%,?,0.1%,?
COc1ccc(OC)c(NC(=O)COC(=O)CN(C)S(=O)(=O)c2ccc(C)cc2)c1,0.0%,-56.6%,3.6%,2.3%,-8.9%,9.2%
COc1ccc(CN2CCN(CC(O)Cn3c4ccccc4c4ccccc43)CC2)cc1 (stereo unspecified),11.2µM*,-21.1%,-22.9%,?,-26.5%,3.29µM*
CC1CCN(CC(O)COC2CC(C)CCC2C(C)C)CC1 (stereo unspecified),-23.9%,7.3%,-3.0%,?,-1.0%,11.7µM*
CN(C)c1nc(NCc2ccccc2)nc(SCC(=O)Nc2ccccc2)n1,?,9.8%,3.6%,?,6.5%,?
C(=N\N=C\c1ccccn1)/c1ccccn1,5.5%,-1.8%,98.7%,?,-2.5%,13.1µM*
O=C(/C=C\c1ccccc1OC(=O)c1ccccc1F)c1cc2ccccc2o1,?,-35.1%,?,-19.6%,-13.4%,87.0%
COc1cccc(CCNC(=O)CC2C(=O)NCCN2CC(C)(C)C)c1 (stereo unspecified),4.4%,-0.3%,-4.6%,14.7µM*,1.1%,12.6%
COc1cc(OC)cc(C(=O)N[C@H](C(=O)NCc2ccc(F)cc2)C(C)C)c1,-13.5%,-0.7%,34.0%,?,-0.4%,?
O=C1[C@H]2[C@@H](c3ccc(F)cc3)N3C(=O)N(c4ccccc4)C(=O)[C@@]3(Cc3ccccc3)[C@H]2C(=O)N1C1CCCCC1,-12.5%,.,-6.2%,?,2.0%,?
CCCCCN(C(=O)CCC(=O)OC(C)C(=O)c1ccccc1)c1c(N)n(CCCC)c(=O)[nH]c1=O (stereo unspecified),1.3%,.,-14.9%,43.2%,-0.4%,35.5%
CCCN(S(=O)(=O)c1ccccc1F)S(=O)(=O)c1ccccc1Br,4.8%,-52.0%,0.4%,13.7%,-10.0%,-13.6%
CCN(CC)CC(C)OC(=O)c1ccccc1Cl (stereo unspecified),14.9%,.,0.0%,-9.8%,-1.8%,14.4%
CCOC(=O)C1CCN(C(=O)COC(=O)c2ccc([N+](=O)[O-])o2)CC1,3.9%,.,6.9%,11.7µM*,-0.3%,?
O=[N+]([O-])c1cccc2ccc(/C=C/c3ccc(Cl)cc3)nc12,?,?,?,?,-13.3%,6.3%
COc1ccc(N(CC(=O)Nc2cc([N+](=O)[O-])ccc2C)S(C)(=O)=O)cc1OC,-1.4%,0.9%,11.1%,11.1%,-0.6%,-0.4%
CC(NC(=O)CCC(=O)c1ccccc1)c1ccc(F)cc1 (stereo unspecified),15.5%,.,9.6%,?,-1.5%,?
CC(C)CNC(=O)c1cccc(NC(=O)C(C)Oc2ccccc2)c1 (stereo unspecified),-3.0%,-2.5%,7.9%,?,-1.8%,0.9%
O=C(O)C1CCCCC1C(=O)NCCc1ccc(F)cc1 (stereo unspecified),16.1%,3.9%,19.9%,9.28µM*,0.4%,21.3%

# Screening results as filed in PubChem BioAssay.
